According to PubChem BioAssay AID1792 (The Scripps Research Institute Molecular Screening Center, 2009):
Among all 16,000 compounds or so, about 130 (0.81%) were called active. Only a selection was taken, and actives are over-represented in it overall. Values without a mark were called inactive. Rule as the data show it: active = inhibition above about 75%; inactive = the rest.

What follows are compounds tested against NADPH oxidase 1 (Homo sapiens) (UniProt Q9Y5S8) (assay: blocks human NADPH oxidase 1 activity (AID 1792)). Conditions: HT29 cells, luminol chemiluminescence ROS; at 6.7 µM; active compounds read high.
Chain of NADPH oxidase 1 (Homo sapiens) (Q9Y5S8 whole entry, looked up): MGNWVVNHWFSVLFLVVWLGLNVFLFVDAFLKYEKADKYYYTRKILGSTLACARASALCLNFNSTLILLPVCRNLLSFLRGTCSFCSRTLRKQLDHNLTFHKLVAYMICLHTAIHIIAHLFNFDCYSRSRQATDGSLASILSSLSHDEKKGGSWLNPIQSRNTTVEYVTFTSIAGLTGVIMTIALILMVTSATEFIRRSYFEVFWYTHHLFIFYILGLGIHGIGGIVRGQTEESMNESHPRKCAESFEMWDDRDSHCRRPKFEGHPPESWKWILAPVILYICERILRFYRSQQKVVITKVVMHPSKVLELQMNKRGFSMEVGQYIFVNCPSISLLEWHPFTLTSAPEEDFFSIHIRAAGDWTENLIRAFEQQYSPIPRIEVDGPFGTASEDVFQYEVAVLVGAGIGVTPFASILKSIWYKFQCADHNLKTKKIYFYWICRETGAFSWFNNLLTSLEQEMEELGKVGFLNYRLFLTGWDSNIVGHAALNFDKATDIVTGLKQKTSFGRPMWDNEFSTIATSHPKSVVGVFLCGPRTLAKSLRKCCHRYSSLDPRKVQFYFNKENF

| Compound | inhibition |
| --- | --- |
| N#Cc1nccnc1N1CCN(C(=O)c2ccccc2)CC1 | -2.33% |
| CCOC(=O)/C(C#N)=C/N/S(C)=N/N=C/c1ccc(N(C)C)cc1 (centres undefined) | 3.26% |
| Cc1onc(-c2ccccc2)c1C(=O)Sc1ccc(C(F)(F)F)cn1 | -30.5% |
| CC(C)(C)c1cc(NC(=O)/C(C#N)=C/c2cccc(Cl)c2Cl)c(C(N)=O)s1 | -9.18% |
| COc1ccc(COCC(O)CN2CCC(C(N)=O)CC2)cc1 (centres undefined) | -52.2% |
| Cc1ccc2oc(-c3cccs3)nc2c1 | -69.6% |
| O=C(NC(=S)Nc1nc(-c2ccc(Cl)cc2)cs1)C1CC1 | -57.1% |
| Cc1nn(C)c(C)c1Sc1nccc(-c2cccnc2)n1 | 17.5% |
| Fc1ccc(NC(=S)N2CCN=C2Nc2ccc(F)cc2)cc1 | -49.7% |
| O=[N+]([O-])c1ccc(CSc2nc3cc(Cl)c(F)cc3[nH]2)cc1 | 10.8% |
| COc1ccccc1C1CCN(c2ccc([N+](=O)[O-])cn2)CC1 | 18% |
| CC(C)(C)c1ccc(NC(=O)c2ccco2)c(NC(=O)C(Cl)(Cl)Cl)c1 | 6.12% |
| O=S(=O)(Cc1nnc(-c2cc(Cl)cc(Cl)c2)o1)c1ccc(Cl)cc1 | -4.49% |
| O=C1CCCCC(=O)c2ccccc2N1 | -36.9% |
| O=C(Nc1ccc(C(F)(F)F)cn1)c1ccc(Oc2cc(Cl)cc(Cl)c2)o1 | -58.2% |
| FC(F)(F)c1ccc(/C=N/Nc2nccc(C(F)(F)F)n2)cc1 | -24.2% |
| CSc1ccc(Br)cc1 | -59.5% |
| Cc1ccc(NC(=S)C(C#N)C(=O)N2CCCC2)c(C)c1 (centres undefined) | -73.4% |
| O=C(NCc1cccnc1)Nc1cccc(NC(=O)NCc2cccnc2)c1F | -23.7% |
| CN1CCCCC(C2=C(Cl)C(=O)CCC2)C1=O (centres undefined) | -2.08% |
| CCCN(CCC)S(=O)(=O)c1ccc(C(=O)N2CC3CCC(CC3)C2)cc1 | -49.5% |
| CC1(C)C2CC[C@](C)(C2)C1NC(=O)c1c(Cl)cccc1Cl (some centres undefined) | -15.2% |
| O=C(O)CC1(CC(=O)NCc2ccco2)CCCCC1 | -9.49% |
| CCCCOC(=O)c1ccc(-c2ccccn2)s1 | -10.4% |
| N#CCCN(CCc1ccccn1)S(=O)(=O)c1ccc2c(c1)CCO2 | 35.1% |
| CCCCC#Cc1cncc(C(=O)NNC(=O)Nc2ccc(Cl)cc2)c1 | 11.2% |

| Compound | inhibition |
| --- | --- |
| Cc1ccc(CC(=O)c2cccnc2)cc1 | 13.9% |
| CCCCNC(=O)OCCSCCS(=O)(=O)c1ccc(Cl)cc1 | -35% |
| CSc1nnc(SC)n1CCNC(=O)Nc1cccc(Cl)c1 | -65% |
| O=C1NCCN1CCNS(=O)(=O)c1cc(Cl)sc1Cl | 14.5% |
| N/C(=N/OC(=O)NC(=O)c1c(Cl)cccc1Cl)c1ccc(F)cc1F | -11.4% |
| CC(C)CC(NC(=O)OC(C)(C)C)C(=O)OCc1ccc(CC(=O)O)cc1 (centres undefined) | -5% |
| Cc1ccc2sc(NC(=O)NC(=O)c3c(Cl)cccc3Cl)nc2c1 | -14.9% |
| Cc1[nH]ncc1S(=O)(=O)c1ccc(Cl)cc1 | -77.8% |
| CC(=O)Nc1ccc(NC(=O)c2cc(C)ccc2[N+](=O)[O-])c(C)c1 | -28.7% |
| O=C(CSC1=NCCc2ccccc21)Nc1ccc(F)cc1F | 0% |
| CC(OC(=O)c1cccc(Cl)c1)c1ccc[n+](C)c1 (centres undefined) | -47.2% |
| Cc1ccc(S(=O)(=O)N/N=C/c2ccc(O)cc2O)cc1 | -34.9% |
| N/C(=N\OS(=O)(=O)c1ccc(C(F)(F)F)cc1)C1CSCCS1 (centres undefined) | -14.1% |
| O=C(O)c1cc(=O)[nH]c2c(Cl)cc(Cl)cc12 | -17.9% |
| N#Cc1cncc(Br)c1 | -66.5% |
| Cc1cc(Cl)ccc1NC(=S)NNC(=S)Nc1ccc(F)cc1 | 87.6% (active) |
| Cc1nn(-c2ccccc2)nc1C(=O)Nc1nnc(C2CC2)s1 | -13.2% |
| N#CC(C#N)=C/C=C(/Sc1nc2cc(Cl)ccc2s1)c1ccc(Cl)cc1 | -27.8% |
| Cc1ccc(S(C)(=O)=NC(=O)NS(=O)(=O)Oc2ccc(Cl)cc2Cl)cc1 (centres undefined) | -64.7% |
| NNC(=O)c1ccc(Cl)cc1Cl | -29.6% |
| CC1=CC(=O)C(CCC2=CC(=O)C(C)=CC2=O)=CC1=O | 87.8% (active) |
| Cc1oc(-c2ccc(Cl)cc2)cc1C(=O)N1CCOCC1 | 4.54% |
| COc1ccc(NC(NC(=O)c2ccc(OC)cc2)(C(F)(F)F)C(F)(F)F)cc1 | -26.1% |
| CN(NS(=O)(=O)CS(C)(=O)=O)c1ncccc1[N+](=O)[O-] | -4.72% |
| O=C(Nc1ccccc1C(F)(F)F)N1CCCC1c1cccnc1 (centres undefined) | -8.11% |
| COc1ccc(Cc2nnc(SC)[nH]c2=O)cc1 | -41.8% |

| Compound | inhibition |
| --- | --- |
| Cc1c(CC(=O)Oc2ccc([N+](=O)[O-])cc2)sc2ccc(Cl)cc12 | 15.6% |
| O=S(=O)(Oc1ccc(C2SCCS2)cc1)c1ccc(Br)cc1 | 10.3% |
| CCOC(=O)O/N=C(\N)c1ccc(Cl)cc1 | 26% |
| NNC(=O)c1csc(COc2ccc(C3SCCS3)cc2)n1 | 4.76% |
| CCCCCCCCCCCCCC#CC(O)C(N)CO (centres undefined) | -24.7% |
| C#CC(C)(CC)OCC(O)CS(=O)(=O)O (centres undefined) | -13.2% |
| O=S(=O)(Cc1cccc(C(F)(F)F)c1)NCc1ccc2c(c1)OCO2 | -29.2% |
| Cc1oc(-c2ccc(Cl)cc2)cc1C(=O)O/N=C(\N)Cc1nc2cccnc2n1C1CC1 | 86.4% (active) |
| CSc1nsc(SC)c1C(=O)Nc1cc(C(F)(F)F)cc(C(F)(F)F)c1 | -44% |
| O=C(Oc1ccccc1N1CCCCC1)c1sc2ccccc2c1Cl | 85.7% (active) |
| COc1c(/C(N)=N/O)cc(C)c2c1CCC2 | 8.11% |
| CCOC(=O)/C(C#N)=C/c1ccc(-c2nccs2)cc1C(C)(C)C | 8.33% |
| Clc1ccc(CO/N=C/c2nc3ccccc3s2)cc1 | -46.7% |
| COc1cc(C=C(C#N)C#N)cc(OC(C)=O)c1OC(C)=O | 93.6% (active) |
| O=S(=O)(c1ccc(Cl)cc1)n1nccc1/C=C/c1cccs1 | -18.9% |
| N#CNC(N)=Nc1cc(Cl)ccc1Cl | -53.6% |
| N#Cc1ccc(N2CCN(C(=O)c3ccco3)CC2)cc1 | -5.71% |
| CN(C)NC(=O)c1csnc1-c1c(Cl)cccc1Cl | -20.2% |
| O=S(=O)(c1ccc2c(c1)OCCO2)N1CCN(c2ccc(C(F)(F)F)cn2)CC1 | -13.2% |
| Cn1c(=O)c(/C(N)=N/OC(=O)c2ccccc2Cl)cn(-c2ccccc2)c1=O | -28.3% |
| Cc1c(C(=O)Nc2ccccc2)sc2cc(C(C)(C)C)sc12 | 4.35% |
| O=C(CSC(=S)N1CCCCC1)c1c(F)cccc1F | 16% |
| CC1(C)CC(=O)c2c(NCc3ccco3)sc(C#N)c2C1 | -14.6% |
| N#Cc1cn(-c2cccc(C(F)(F)F)c2)c(=O)n(Cc2ccc(Cl)cc2)c1=O | 11.4% |
| COc1ccc(/C(C)=N/Nc2c([N+](=O)[O-])cc(C(F)(F)F)cc2[N+](=O)[O-])cc1CC#N | -38.4% |
| CC(C)n1c(SCC(=O)c2cccc([N+](=O)[O-])c2)nc2cc(C(F)(F)F)ccc21 | 4.76% |

| Compound | inhibition |
| --- | --- |
| CCOC(=O)Cc1cnc(NN=C2C3CC4CC(C3)CC2C4)s1 | 55.1% |
| Oc1c(Cl)c(Cl)c(Cl)c2ccccc12 | -9.97% |
| COc1cccc(NC(=S)N(CCC#N)C2CCCCC2)c1 | -44.9% |
| CCOC(=O)CC(=O)CSc1nnc(N)s1 | -48% |
| O=C(Nc1ccccc1)N1CCN(Cc2ccccc2)CC1 | -18.5% |
| Nc1[nH]c(=O)nc2nc[nH]c12 | 10.8% |
| O=[N+]([O-])c1ccc(N2CCOCC2)cc1 | 23.6% |
| COc1ccc2c(OC(C)=O)coc2c1 | -103% |
| COc1cc(OC)nc(/N=C/c2nc(-c3ccccc3)oc2O)n1 | 16.6% |
| O=c1c(-c2nc(-c3ccc(C(F)(F)F)cc3)no2)cnc2n1CCS2 | -4.83% |
| CCOC(=O)c1sc(SC)c(-c2ccccc2)c1N | 0% |
| Cc1nn2c(=O)c3c4c(sc3nc2[nH]c1=O)CCCC4 | -87% |
| COC(=O)c1ccc(/C=C2\C(=O)Nc3ccccc32)n1-c1ccc(F)cc1 | -9.26% |
| OC(CNCc1ccc2c(c1)OCO2)COc1ccccc1 (centres undefined) | -16.2% |
| Cn1nnnc1SCC(=O)Nc1ccc(OC(F)(F)F)cc1 | 12% |
| O=C(NNC(=O)C1c2ccccc2Oc2ccccc21)c1cccc(F)c1 | -30.2% |
| FC(F)(F)c1cccc(-n2c(-c3ccncc3)n[nH]c2=S)c1 | -29.9% |
| CCCCNc1nc(N)ns1 | -43% |
| COC(OC)c1ccnc(SCC(=O)Nc2ccc(C(C)C)cc2)n1 | -5.58% |
| Cc1cc(C(=O)NCCNS(=O)(=O)c2ccc(Cl)cc2)c(C)o1 | 2.68% |
| O=C(c1ccccc1I)c1c[nH]c2ccccc12 | 13.6% |
| COC(=O)c1ccccc1N(C)C(=O)c1cc(OC)c(OC)c(OC)c1 | -18% |
| O=C(O)C#Cc1cccc2ccccc12 | -49.7% |
| CC(C)(C)c1csc(Sc2ccc([N+](=O)[O-])cc2[N+](=O)[O-])n1 | -42.4% |
| O=C(N[C@@H](Cc1ccc(O)cc1)C(=O)O)OCc1ccccc1 | -6.06% |
| COC(=O)c1sc(S(C)=O)c(-c2ccon2)c1C (centres undefined) | -55.1% |
